# Assay results: article PMC7862700, “An all-to-all approach to the identification of sequence-specific readers for epigenetic DNA modifications on cytosine”
# Key:
# Assay in all cases: DAPPL (digital affinity profiling via proximity ligation, sequencing); 10 mM Tris-HCl pH 7.5, 50 mM NaCl, 1 mM DTT, 4% glycerol, room temperature, 30 min; GST-TFs on glutathione beads, 16-mer random dsDNA library, 0.1% formaldehyde crosslink after washing; high values mean tight binding
# Conditions in all cases: protein: recombinant; tags: N-terminal GST; dsDNA, one strand shown
# FLI1 = biological target: T1, FLI1 (Homo sapiens, UniProt Q01543 1-452)
# T1 sequence: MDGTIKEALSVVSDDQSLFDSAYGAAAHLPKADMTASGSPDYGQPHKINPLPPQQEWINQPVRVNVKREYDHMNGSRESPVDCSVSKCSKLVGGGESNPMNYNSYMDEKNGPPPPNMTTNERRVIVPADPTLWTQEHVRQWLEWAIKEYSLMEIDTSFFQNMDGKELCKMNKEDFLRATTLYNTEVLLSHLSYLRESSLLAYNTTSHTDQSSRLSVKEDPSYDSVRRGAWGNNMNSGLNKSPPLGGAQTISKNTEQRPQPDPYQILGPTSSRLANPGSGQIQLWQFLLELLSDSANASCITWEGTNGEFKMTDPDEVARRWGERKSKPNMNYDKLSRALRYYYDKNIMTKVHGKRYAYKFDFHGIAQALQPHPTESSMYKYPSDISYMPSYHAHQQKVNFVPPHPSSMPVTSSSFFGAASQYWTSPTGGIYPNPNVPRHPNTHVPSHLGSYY
# Outline: (§1)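 Binding signal is each hexamer's read frequency for a factor divided by its frequency in the tag-only sample. The factors were GST-fused human transcription factors from yeast, captured on glutathione beads, DNA-barcoded and pooled with that sample. Pools were incubated with 200 nmole of a random double-stranded 16-mer DNA library in Tris/NaCl/DTT/glycerol buffer at room temperature for 30 min, then washed, crosslinked with 0.1% formaldehyde, proximity-ligated with BsaI/T4 ligase (1 h, 37 °C), PCR-amplified and sequenced on an Illumina NextSeq500.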
# ELK1 = biological target: T2, ELK1 (Homo sapiens, UniProt P19419 1-428)
# T2 sequence: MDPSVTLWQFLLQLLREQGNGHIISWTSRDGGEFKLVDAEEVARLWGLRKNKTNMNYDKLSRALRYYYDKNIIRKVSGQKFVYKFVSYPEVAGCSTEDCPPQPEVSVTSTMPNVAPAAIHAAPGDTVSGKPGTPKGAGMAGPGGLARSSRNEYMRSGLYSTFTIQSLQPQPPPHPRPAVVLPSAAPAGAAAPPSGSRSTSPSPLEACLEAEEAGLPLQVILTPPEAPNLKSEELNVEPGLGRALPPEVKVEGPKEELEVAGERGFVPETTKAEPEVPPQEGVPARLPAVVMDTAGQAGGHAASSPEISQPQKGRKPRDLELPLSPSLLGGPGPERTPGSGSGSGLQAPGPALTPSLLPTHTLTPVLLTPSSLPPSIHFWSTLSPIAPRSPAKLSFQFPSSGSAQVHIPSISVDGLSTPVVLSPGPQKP
# Outline: as §1
# GABPA = biological target: T3, GABPA (Homo sapiens, UniProt Q06546 1-454)
# T3 sequence: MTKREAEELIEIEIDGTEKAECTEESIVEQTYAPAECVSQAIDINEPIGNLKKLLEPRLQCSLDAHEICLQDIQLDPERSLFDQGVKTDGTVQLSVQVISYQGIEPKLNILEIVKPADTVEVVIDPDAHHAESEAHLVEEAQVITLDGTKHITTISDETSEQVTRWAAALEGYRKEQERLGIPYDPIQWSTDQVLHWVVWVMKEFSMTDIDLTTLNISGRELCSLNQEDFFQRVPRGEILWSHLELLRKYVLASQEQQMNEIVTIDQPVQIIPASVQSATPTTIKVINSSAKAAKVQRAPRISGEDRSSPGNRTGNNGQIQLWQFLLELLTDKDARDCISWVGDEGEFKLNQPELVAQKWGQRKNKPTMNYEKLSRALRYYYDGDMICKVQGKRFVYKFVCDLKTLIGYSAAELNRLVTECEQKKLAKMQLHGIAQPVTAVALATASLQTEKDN
# Outline: as §1
# ERG = biological target: T4, ERG (Homo sapiens, UniProt P11308 1-479)
# T4 sequence: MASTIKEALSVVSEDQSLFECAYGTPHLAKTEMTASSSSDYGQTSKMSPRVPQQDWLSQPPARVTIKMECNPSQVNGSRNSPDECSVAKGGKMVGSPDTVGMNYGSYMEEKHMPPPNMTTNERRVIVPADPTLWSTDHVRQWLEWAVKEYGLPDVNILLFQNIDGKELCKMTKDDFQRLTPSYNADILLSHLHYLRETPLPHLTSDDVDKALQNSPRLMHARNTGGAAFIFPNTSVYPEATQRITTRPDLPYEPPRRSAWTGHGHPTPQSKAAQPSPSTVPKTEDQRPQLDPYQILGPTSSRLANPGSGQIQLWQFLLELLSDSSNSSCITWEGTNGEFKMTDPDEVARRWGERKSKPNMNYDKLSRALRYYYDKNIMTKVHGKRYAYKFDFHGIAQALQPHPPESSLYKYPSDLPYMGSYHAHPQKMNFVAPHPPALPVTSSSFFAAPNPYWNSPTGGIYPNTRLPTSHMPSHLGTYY
# Outline: as §1
# ELF1 = ELF1 (Homo sapiens, UniProt P32519 1-619)
# Outline: as §1
# EHF = biological target: T5, EHF (Homo sapiens, UniProt Q9NZC4 1-300)
# T5 sequence: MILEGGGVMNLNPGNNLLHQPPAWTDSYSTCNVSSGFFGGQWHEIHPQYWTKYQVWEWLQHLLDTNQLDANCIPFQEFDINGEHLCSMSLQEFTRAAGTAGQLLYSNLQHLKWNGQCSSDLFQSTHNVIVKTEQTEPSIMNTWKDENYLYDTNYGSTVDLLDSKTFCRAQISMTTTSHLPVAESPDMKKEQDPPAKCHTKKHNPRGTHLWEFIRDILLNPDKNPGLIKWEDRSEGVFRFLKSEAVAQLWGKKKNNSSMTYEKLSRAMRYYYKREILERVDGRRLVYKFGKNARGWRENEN
# Outline: as §1
# SPI1 = SPI1 (Homo sapiens, UniProt P17947 1-270)
# Outline: as §1
# SPIB = SPIB (Homo sapiens, UniProt Q01892 1-262)
# Outline: as §1
# FEV = biological target: T6, FEV (Homo sapiens, UniProt Q99581 1-238)
# T6 sequence: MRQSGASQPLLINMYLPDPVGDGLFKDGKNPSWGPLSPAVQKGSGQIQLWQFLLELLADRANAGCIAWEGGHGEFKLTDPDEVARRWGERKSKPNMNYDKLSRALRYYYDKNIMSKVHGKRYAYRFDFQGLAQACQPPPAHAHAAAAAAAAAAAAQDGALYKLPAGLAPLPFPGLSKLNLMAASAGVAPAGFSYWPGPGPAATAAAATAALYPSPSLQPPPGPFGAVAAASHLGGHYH
# Outline: as §1
# ETV5 = ETV5 (Homo sapiens, UniProt P41161 1-510)
# Outline: as §1
# ELF4 = ELF4 (Homo sapiens, UniProt Q99607 1-663)
# Outline: as §1
# ETV2 = biological target: T7, ETV2 (Homo sapiens, UniProt O00321 1-342)
# T7 sequence: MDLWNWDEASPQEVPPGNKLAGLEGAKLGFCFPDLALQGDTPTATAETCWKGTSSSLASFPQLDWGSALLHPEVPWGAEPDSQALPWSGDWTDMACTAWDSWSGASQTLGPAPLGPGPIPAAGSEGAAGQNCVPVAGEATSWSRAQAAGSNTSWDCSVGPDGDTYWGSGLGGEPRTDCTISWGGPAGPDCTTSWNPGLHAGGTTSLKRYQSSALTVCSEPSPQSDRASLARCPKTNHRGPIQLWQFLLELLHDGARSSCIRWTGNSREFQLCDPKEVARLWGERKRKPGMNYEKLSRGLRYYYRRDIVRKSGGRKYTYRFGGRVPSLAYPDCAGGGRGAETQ
# Outline: as §1
# ELF3 = biological target: T8, ELF3 (Homo sapiens, UniProt P78545 1-371)
# T8 sequence: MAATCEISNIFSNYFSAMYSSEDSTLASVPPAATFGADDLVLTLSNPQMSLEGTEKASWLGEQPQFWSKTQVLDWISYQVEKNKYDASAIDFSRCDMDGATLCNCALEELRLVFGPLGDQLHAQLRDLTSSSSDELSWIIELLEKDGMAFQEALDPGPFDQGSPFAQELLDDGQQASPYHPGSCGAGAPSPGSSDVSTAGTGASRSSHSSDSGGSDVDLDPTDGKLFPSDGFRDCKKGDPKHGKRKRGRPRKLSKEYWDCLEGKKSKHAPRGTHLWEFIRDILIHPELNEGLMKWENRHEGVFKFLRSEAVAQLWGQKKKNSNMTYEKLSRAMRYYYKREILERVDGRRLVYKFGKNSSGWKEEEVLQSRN
# Outline: as §1
# ETV1 = ETV1 (Homo sapiens, UniProt P50549 1-477)
# Outline: as §1
# ERF = biological target: T9, ERF (Homo sapiens, UniProt P50548 1-548)
# T9 sequence: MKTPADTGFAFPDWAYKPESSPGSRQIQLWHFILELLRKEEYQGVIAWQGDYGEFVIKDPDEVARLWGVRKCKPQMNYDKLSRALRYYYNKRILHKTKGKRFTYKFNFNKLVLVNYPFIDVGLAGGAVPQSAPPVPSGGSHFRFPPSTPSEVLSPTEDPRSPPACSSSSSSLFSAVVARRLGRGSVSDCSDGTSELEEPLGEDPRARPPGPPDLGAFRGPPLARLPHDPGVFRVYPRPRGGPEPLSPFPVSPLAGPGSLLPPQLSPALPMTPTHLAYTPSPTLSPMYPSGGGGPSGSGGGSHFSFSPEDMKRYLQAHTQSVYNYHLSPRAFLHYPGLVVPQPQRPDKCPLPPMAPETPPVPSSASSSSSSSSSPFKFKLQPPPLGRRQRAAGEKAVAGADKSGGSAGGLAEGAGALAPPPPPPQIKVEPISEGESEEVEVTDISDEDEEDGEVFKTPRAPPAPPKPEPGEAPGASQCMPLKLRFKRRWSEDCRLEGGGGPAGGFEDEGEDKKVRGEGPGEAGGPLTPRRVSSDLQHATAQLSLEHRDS
# Outline: as §1
# ETV3L = biological target: T10, ETV3L (Homo sapiens, UniProt Q6ZN32 1-361)
# T10 sequence: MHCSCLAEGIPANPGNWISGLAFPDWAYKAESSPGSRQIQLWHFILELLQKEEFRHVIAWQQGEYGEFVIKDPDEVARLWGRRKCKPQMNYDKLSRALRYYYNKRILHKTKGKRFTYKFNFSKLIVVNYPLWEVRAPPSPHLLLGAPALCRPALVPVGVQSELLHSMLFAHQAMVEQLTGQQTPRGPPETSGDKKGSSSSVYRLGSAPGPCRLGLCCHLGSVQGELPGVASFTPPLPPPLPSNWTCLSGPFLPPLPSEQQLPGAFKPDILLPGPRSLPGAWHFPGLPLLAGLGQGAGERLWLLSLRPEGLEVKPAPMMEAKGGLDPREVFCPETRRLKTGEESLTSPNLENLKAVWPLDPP
# Outline: as §1
# ETS2 = biological target: T11, ETS2 (Homo sapiens, UniProt P15036 1-469)
# T11 sequence: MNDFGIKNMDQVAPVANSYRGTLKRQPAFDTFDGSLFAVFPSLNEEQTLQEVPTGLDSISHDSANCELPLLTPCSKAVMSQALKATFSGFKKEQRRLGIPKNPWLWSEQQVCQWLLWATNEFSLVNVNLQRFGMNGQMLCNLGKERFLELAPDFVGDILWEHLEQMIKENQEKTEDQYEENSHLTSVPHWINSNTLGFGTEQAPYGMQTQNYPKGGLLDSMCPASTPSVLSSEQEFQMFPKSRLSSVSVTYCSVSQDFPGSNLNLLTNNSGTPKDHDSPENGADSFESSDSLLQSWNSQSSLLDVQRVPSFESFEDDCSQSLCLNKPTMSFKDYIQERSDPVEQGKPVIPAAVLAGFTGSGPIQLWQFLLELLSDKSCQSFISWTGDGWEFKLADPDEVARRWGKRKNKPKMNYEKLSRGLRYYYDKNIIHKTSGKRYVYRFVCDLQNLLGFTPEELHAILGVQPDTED
# Outline: as §1
# ETV7 = biological target: T12, ETV7 (Homo sapiens, UniProt Q9Y603 1-341)
# T12 sequence: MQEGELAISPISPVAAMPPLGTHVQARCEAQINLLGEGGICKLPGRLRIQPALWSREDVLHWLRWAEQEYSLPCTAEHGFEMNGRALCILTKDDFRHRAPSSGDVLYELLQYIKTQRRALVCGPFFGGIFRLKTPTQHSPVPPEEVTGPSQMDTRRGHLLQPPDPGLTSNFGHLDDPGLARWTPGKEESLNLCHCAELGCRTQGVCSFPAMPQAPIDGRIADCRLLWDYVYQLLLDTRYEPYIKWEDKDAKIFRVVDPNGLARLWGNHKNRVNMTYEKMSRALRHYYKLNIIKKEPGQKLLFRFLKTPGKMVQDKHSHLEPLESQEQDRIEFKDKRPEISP
# Outline: as §1
# ETV3 = biological target: T13, ETV3 (Homo sapiens, UniProt P41162-2 1-143)
# T13 sequence: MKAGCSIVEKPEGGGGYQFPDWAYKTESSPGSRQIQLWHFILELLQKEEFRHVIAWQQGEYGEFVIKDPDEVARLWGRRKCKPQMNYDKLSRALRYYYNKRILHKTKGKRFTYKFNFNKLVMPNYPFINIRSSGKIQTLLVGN
# Outline: as §1
# ETV6 = ETV6 (Homo sapiens, UniProt P41212 1-452)
# Outline: as §1
# SPIB, sequence (Q01892 whole entry): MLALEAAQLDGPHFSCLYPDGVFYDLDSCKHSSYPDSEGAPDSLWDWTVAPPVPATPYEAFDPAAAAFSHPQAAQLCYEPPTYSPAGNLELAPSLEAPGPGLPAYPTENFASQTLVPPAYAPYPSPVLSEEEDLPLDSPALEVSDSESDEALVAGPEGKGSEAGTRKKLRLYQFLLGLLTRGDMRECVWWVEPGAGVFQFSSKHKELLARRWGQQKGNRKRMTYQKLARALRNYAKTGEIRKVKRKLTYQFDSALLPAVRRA
# ELF1, sequence (P32519 whole entry): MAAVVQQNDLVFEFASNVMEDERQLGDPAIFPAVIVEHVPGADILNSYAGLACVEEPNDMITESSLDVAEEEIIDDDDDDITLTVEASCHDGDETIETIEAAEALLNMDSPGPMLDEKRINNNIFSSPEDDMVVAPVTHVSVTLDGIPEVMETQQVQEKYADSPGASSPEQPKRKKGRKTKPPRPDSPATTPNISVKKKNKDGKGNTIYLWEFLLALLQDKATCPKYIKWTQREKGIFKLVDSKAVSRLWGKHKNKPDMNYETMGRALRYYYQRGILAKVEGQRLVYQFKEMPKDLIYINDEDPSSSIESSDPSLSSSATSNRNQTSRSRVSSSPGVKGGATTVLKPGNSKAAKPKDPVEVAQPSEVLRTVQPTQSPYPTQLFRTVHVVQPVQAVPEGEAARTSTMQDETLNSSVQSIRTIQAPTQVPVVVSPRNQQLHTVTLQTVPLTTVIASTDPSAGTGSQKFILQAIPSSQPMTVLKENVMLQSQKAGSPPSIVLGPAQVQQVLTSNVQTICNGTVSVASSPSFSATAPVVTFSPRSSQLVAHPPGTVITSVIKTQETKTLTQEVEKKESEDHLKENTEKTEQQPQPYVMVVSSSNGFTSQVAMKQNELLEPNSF
# ETV5, sequence (P41161 whole entry): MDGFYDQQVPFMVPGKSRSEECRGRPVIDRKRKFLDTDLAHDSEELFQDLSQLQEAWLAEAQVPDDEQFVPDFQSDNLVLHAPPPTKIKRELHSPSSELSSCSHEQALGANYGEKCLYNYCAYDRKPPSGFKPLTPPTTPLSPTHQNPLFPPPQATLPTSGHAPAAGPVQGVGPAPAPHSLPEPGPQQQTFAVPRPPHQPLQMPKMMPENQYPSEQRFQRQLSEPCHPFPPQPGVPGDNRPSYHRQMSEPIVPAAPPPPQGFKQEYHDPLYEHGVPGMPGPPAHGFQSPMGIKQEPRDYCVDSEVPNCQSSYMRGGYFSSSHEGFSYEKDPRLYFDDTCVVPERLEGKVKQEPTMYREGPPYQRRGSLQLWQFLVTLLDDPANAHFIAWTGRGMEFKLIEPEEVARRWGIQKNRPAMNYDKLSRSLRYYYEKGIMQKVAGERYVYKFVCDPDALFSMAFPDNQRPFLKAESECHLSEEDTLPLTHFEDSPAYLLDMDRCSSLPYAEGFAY
# ELF4, sequence (Q99607 whole entry): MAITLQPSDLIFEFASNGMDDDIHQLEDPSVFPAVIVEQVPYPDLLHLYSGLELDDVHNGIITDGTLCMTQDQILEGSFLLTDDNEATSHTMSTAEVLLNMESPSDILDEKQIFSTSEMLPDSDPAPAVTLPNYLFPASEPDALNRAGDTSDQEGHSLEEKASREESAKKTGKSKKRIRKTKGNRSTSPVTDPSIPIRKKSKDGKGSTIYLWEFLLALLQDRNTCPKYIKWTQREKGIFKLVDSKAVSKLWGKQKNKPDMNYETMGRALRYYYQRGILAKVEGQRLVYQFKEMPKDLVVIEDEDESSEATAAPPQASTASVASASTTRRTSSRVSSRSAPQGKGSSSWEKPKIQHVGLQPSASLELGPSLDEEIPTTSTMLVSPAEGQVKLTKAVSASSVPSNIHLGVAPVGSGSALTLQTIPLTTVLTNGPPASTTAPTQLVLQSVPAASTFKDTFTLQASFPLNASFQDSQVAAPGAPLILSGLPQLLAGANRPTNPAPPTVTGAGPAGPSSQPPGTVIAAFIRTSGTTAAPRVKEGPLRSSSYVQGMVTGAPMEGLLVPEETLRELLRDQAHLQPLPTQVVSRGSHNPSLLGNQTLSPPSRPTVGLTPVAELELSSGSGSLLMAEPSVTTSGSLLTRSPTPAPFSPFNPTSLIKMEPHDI
# ETV6, sequence (P41212 whole entry): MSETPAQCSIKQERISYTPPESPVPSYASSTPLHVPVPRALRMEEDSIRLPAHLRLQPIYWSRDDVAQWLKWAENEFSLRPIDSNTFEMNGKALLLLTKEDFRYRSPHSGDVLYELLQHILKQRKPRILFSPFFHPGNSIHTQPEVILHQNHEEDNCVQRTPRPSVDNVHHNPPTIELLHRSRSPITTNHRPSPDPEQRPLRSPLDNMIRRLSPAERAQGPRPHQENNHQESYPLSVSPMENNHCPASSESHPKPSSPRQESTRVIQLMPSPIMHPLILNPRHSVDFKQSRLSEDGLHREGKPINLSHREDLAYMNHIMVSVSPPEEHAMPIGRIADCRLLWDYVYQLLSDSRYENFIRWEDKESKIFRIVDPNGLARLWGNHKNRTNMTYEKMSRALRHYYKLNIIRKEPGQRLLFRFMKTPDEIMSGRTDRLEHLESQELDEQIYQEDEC
# ETV1, sequence (P50549 whole entry): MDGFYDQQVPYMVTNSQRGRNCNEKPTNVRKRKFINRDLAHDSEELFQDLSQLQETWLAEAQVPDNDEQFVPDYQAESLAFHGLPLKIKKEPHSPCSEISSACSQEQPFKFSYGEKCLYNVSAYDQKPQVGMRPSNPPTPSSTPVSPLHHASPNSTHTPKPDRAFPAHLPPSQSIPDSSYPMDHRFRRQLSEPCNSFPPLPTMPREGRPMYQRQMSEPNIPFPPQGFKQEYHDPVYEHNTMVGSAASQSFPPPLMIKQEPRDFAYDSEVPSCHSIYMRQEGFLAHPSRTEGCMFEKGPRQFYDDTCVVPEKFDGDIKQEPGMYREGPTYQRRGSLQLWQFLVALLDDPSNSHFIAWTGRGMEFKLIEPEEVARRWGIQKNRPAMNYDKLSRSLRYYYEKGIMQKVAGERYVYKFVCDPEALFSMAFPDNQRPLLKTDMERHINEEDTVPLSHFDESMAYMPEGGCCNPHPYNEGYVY
sequence,measurement,setting,value
GTTGAC,binding signal,FLI1,"1.11 fold enrichment (6-mer frequency, TF over GST control)"
same,binding signal,ELK1,"1.03 fold enrichment (6-mer frequency, TF over GST control)"
same,binding signal,GABPA,"1.19 fold enrichment (6-mer frequency, TF over GST control)"
same,binding signal,ERG,"1.22 fold enrichment (6-mer frequency, TF over GST control)"
same,binding signal,ELF1,"1.2 fold enrichment (6-mer frequency, TF over GST control)"
same,binding signal,EHF,"1.17 fold enrichment (6-mer frequency, TF over GST control)"
same,binding signal,SPI1,"1.15 fold enrichment (6-mer frequency, TF over GST control)"
same,binding signal,SPIB,"1.22 fold enrichment (6-mer frequency, TF over GST control)"
same,binding signal,FEV,"1.18 fold enrichment (6-mer frequency, TF over GST control)"
same,binding signal,ETV5,"1.01 fold enrichment (6-mer frequency, TF over GST control)"
same,binding signal,ELF4,"1.15 fold enrichment (6-mer frequency, TF over GST control)"
same,binding signal,ETV2,"1.07 fold enrichment (6-mer frequency, TF over GST control)"
same,binding signal,ELF3,"1.09 fold enrichment (6-mer frequency, TF over GST control)"
same,binding signal,ETV1,"1.06 fold enrichment (6-mer frequency, TF over GST control)"
same,binding signal,ERF,"1.43 fold enrichment (6-mer frequency, TF over GST control)"
same,binding signal,ETV3L,"1.19 fold enrichment (6-mer frequency, TF over GST control)"
same,binding signal,ETS2,"1.17 fold enrichment (6-mer frequency, TF over GST control)"
same,binding signal,ETV7,"1.19 fold enrichment (6-mer frequency, TF over GST control)"
same,binding signal,ETV3,"1.04 fold enrichment (6-mer frequency, TF over GST control)"
same,binding signal,ETV6,"1.21 fold enrichment (6-mer frequency, TF over GST control)"
